Screening results as filed in PubChem BioAssay.
In the library only some 3.1% were active in any assay of this set; here they are far more common.
Anthrax LF inh2 = Bacillus anthracis LF protease inhibitors, primary screen, biochemical, multiplex microsphere, MLPCN library. inhibition, % at 10 µM. hit rate 0.12% among 360,000. Lethal factor (Bacillus anthracis), P15917. multiplex microsphere protease cleavage assay. AID 588501, 2011
BoNT-A LC inh2 = BoNT/A light chain protease inhibitors, primary screen, biochemical, flow cytometry, MLPCN library; inhibition, % at 10 µM; multiplex microsphere protease substrate cleavage; hit rate 0.17% among 360,000; Botulinum neurotoxin type A light chain protease (Clostridium botulinum A str. ATCC 3502)
SSB-PriA inh = inhibitors of Klebsiella pneumoniae PriA binding to SSB C-terminal tail, primary screen, biochemical, AlphaScreen. hit rate 0.6% among 430,000. AlphaScreen SSBct-PriA binding, biotinylated peptide. PriA–SSB C-terminal tail interaction (Klebsiella pneumoniae). inhibition, % at 33 µM; in the data active means inhibition mostly above about 37%, no sharp cut-off; inactive means mostly below about 20%
BoNT-F LC inh = BoNT/F light chain protease inhibitors, primary screen, biochemical, flow cytometry, MLPCN library; Botulinum neurotoxin type F light chain protease (Clostridium botulinum); Multiplex microsphere protease cleavage assay; inhibition, % at 10 µM; hit rate 0.22% among 360,000; AID 588497, 2011; in the data active means inhibition above about 35%, passing the limit was not always enough; inconclusive means no clear call, values can overlap the other calls
Bead autofluor = compound fluorescence in toxin protease inhibitor counterscreen; compound autofluorescence counterscreen, microsphere flow cytometry; active compounds read high; fluorescence intensity (test concentration not listed); hit rate 3.1% among 360,000; AID 624483; in the data active means fluorescence intensity above about 16000; inconclusive means no clear call, values can overlap the other calls
Large screens that a line does not name were inactive. Unless noted, no stated cut-off is given here; in the data, active means inhibition above about 30%; inconclusive means no clear call, values can overlap the other calls; inactive means below that.

COc1ccc(N=c2oc3c(OC)cccc3cc2C(=O)NCc2ccco2)c(OC)c1	Bead autofluor 21143
CCc1cc2c(=O)c(-c3nc4ccccc4n3C)c(C(C)C)oc2c(CN2CCN(C)CC2)c1O	Bead autofluor 20753
Cc1cc(Cl)ccc1OCC(=O)Nc1ccncc1	none
CCCCNc1c(-c2cccc(-c3ccc(OC)cc3)c2)nc2cc(C)ccn12	SSB-PriA inh 53
CCOc1ccc(NC(=O)c2ccccc2OCC(=O)c2ccc(C)cc2)cc1	Bead autofluor 23534
COc1ccc(C(=O)NN=Cc2cccc3cccnc23)cc1	SSB-PriA inh 79.8 (no result: Anthrax LF inh2, BoNT-A LC inh2, BoNT-F LC inh, Bead autofluor)
Cn1c(SCC(=O)NCCc2ccc(Cl)cc2)nc2c(-c3ccccc3)c[nH]c2c1=O	none (no result: Anthrax LF inh2, BoNT-A LC inh2, BoNT-F LC inh, Bead autofluor)
CCc1c(C)nc2ncnn2c1N1CCCC(C(=O)Nc2ccc(NC(C)=O)cc2)C1 (configuration not stated)	none
COc1ccc(OC)c(NC(=O)c2sc3nc(Cc4ccccc4)cc(C(F)(F)F)c3c2N)c1	Bead autofluor 20176
COC(=O)c1ccccc1NC(=O)COC(=O)c1ccc(C)c(NC(=O)c2ccco2)c1	BoNT-A LC inh2 inconclusive, Bead autofluor 21306
CS(=O)(=O)c1ccc(-c2ccc(NS(=O)(=O)c3ccccc3Cl)cc2)nn1	none (no result: Anthrax LF inh2, BoNT-A LC inh2, BoNT-F LC inh, Bead autofluor)
Cc1ocnc1C(=O)Nc1ccc(Cl)cc1	Bead autofluor 20071
Cc1ccc(NC(=O)c2ocnc2C)cc1Cl	none
COc1ccc2oc(C(=O)c3ccccc3)c(N)c2c1	none (no result: Anthrax LF inh2, BoNT-A LC inh2, BoNT-F LC inh, Bead autofluor)
Fc1ccc(F)c(C2=NNC(=Nc3ccccc3F)SC2)c1	none
Nc1c(S(=O)(=O)c2cccc(Cl)c2)c2nc3ccccc3nc2n1CCN1CCOCC1	Bead autofluor 16491
CCOC(=O)C1CCN(C(=O)Cc2csc(NC(=O)c3ccc(OC)c(OC)c3)n2)CC1	none (no result: Anthrax LF inh2, BoNT-A LC inh2, BoNT-F LC inh, Bead autofluor)
CNC(=O)C(C)c1ncc(C(F)(F)F)cc1Cl (configuration not stated)	none
O=C1CS/C(=N\N=C2\NC(=O)C(CC(=O)c3ccc(F)cc3)S2)N1 (configuration not stated)	SSB-PriA inh 46 (no result: Anthrax LF inh2, BoNT-A LC inh2, BoNT-F LC inh, Bead autofluor)
Cc1cc(NC(=S)NC(=O)CC(C)C)ccc1Br	Bead autofluor 25030
Clc1cccc(N2CCNCC2)c1Cl	Bead autofluor 19873
O=C(NCCOc1ccc2nnc(-c3ccccc3)n2n1)Nc1cccs1	none (no result: Anthrax LF inh2, BoNT-A LC inh2, BoNT-F LC inh, Bead autofluor)
Cc1ccccc1Oc1ncnc2sccc12	Bead autofluor 18377
CCOc1ccc(C2c3[nH]c4ccccc4c3C[C@H]3C(=O)N(C4CC4)CC(=O)N23)cc1OC (some centres not stated)	none
O=C(CCNS(=O)(=O)c1ccc(Br)s1)NC1CCCC1	Bead autofluor 24053
Cn1c(SCC(=O)NCc2ccc3c(c2)OCO3)nnc1-c1c[nH]c2ccccc12	BoNT-A LC inh2 inconclusive, Bead autofluor 16863
CCC(=O)N1CCN(c2ccccc2NC(=O)Cc2ccc(Cl)cc2)CC1	none
Cc1cc(N2CCN(C(=O)NCc3ccc(Cl)cc3)CC2)ncn1	none (no result: Anthrax LF inh2, BoNT-A LC inh2, BoNT-F LC inh, Bead autofluor)
O=C(OCc1ccc(Cl)cc1)c1ccccc1C(=O)c1ccccc1	Bead autofluor 17651
Cc1cc(C(=O)Nc2nc(C(=O)N3CCc4ccccc43)co2)no1	none (no result: Anthrax LF inh2, BoNT-A LC inh2, BoNT-F LC inh, Bead autofluor)
CCC(C)(C)NC(=O)C(c1ccccc1Cl)N(C(=O)CCC(=O)Nc1cc(C)on1)C1CC1 (configuration not stated)	SSB-PriA inh 49
O=C(O)CCS(=O)(=O)Cc1cccc(Cl)c1	Bead autofluor 23460
O=C(N1CCOCC1)N1CCN(Cc2ccccc2)CC1	BoNT-A LC inh2 inconclusive, Bead autofluor 16289
CCc1cccc(NC(=O)Cn2cccc2)c1	Bead autofluor 23986
O=C(Nc1nccs1)c1ccc(COc2ccccc2)o1	none (no result: Anthrax LF inh2, BoNT-A LC inh2, BoNT-F LC inh, Bead autofluor)
Cc1cccc(NC(=O)c2cc([N+](=O)[O-])ccc2NC2CCCCC2)c1	none
O=C(c1cnccn1)N1CCN(S(=O)(=O)c2ccc3ccccc3c2)CC1	none
CC(=O)c1c(C)[nH]c(C(=O)Nc2cccnc2)c1C	BoNT-A LC inh2 inconclusive, Bead autofluor 19908
OCCN1CCN(CC(O)COc2ccc(C34CC5CC(CC(C5)C3)C4)cc2)CC1 (configuration not stated)	none
Cc1ccc(Nc2nc(Nc3ccccc3F)nc(N3CCOCC3)n2)cc1C	none (no result: Anthrax LF inh2, BoNT-A LC inh2, BoNT-F LC inh, Bead autofluor)
CCC(C(=O)N1CCN(c2ccc3nnc(-c4ccco4)n3n2)CC1)c1ccccc1 (configuration not stated)	none (no result: Anthrax LF inh2, BoNT-A LC inh2, BoNT-F LC inh, Bead autofluor)
